Here are results for eleven compounds from ChEMBL document CHEMBL3988442, “University of Dundee, Small-Polar-MMV Screening Library” (2021).

Where “and” joins values, the source holds several entries; their conditions need not be identical. Identical values can stand only once. For some of these results: Potency and affinity values are given separately.

Set-up in all cases: scale not given: direction of the effect not stated beside the values
For assay [1], the target named is Protein translocase subunit SecA (Escherichia coli (strain K12)) (UniProt P10408). The assay is described as follows: Assay to Identify E. coli SecA ATPase Inhibitors. It counts as functional. Particulars: 30 µM.
Protein translocase subunit SecA (Escherichia coli (strain K12)), sequence (P10408 whole entry): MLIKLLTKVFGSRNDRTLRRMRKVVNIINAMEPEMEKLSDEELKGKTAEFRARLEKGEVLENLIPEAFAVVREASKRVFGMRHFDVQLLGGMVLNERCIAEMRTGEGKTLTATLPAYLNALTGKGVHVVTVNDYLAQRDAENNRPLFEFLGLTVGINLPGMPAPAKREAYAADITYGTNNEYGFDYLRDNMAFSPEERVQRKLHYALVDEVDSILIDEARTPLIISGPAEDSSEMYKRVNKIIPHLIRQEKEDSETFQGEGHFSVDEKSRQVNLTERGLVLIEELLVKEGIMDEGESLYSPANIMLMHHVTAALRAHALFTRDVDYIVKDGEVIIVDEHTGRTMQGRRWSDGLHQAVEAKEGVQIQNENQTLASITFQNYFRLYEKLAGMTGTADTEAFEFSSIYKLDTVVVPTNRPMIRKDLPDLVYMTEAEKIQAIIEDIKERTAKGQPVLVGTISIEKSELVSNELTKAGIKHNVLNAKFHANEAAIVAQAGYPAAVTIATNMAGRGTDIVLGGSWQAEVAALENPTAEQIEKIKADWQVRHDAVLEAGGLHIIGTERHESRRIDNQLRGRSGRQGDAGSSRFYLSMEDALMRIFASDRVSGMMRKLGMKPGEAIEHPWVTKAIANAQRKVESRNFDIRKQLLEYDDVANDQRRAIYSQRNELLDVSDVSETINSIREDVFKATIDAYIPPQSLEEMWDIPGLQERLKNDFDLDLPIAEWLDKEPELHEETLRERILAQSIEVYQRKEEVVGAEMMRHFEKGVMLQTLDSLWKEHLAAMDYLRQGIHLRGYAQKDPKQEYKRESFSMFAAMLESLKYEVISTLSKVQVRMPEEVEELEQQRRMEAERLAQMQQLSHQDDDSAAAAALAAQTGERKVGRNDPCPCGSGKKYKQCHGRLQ
For assay [2], the target named is T1, Ubiquitin-activating enzyme e1, putative (Leishmania donovani (strain BPK282A1)) (UniProt E9BSI1).
T1 sequence (whole entry): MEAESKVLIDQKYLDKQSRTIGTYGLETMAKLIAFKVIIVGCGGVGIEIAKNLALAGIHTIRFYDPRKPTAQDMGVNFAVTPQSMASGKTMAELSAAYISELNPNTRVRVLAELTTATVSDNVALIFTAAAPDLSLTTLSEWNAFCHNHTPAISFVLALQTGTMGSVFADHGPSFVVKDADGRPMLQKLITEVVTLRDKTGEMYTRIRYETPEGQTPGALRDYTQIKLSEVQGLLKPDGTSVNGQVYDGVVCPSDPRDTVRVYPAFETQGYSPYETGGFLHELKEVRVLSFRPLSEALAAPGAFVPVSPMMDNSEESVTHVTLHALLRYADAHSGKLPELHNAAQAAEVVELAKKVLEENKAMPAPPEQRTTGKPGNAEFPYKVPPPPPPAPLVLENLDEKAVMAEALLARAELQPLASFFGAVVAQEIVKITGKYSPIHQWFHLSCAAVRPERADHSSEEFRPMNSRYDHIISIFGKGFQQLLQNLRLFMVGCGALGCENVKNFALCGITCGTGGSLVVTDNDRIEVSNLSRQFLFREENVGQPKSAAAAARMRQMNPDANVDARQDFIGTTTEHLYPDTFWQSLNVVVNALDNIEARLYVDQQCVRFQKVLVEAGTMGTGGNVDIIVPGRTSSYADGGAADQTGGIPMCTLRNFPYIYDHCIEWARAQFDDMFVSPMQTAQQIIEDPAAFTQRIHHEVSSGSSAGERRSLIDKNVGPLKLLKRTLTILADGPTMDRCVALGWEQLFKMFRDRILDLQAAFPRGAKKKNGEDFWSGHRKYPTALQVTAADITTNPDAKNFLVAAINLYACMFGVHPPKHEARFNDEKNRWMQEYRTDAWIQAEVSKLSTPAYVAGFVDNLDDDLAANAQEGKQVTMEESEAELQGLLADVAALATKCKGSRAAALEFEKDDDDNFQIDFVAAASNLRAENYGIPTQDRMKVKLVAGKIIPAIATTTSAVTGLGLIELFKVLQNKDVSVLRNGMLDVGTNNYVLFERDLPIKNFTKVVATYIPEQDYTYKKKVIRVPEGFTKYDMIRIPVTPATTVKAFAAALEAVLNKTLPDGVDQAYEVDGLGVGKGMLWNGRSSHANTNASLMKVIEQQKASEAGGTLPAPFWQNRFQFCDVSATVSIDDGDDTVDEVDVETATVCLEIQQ
The assay is described as follows: Leishmania donovani Ubiquitin Activating Enzyme (LdE1). In kind it is functional. Particulars: 30 µM.

For assay [3], the target named is AMP-activated protein kinase, AMPK (Homo sapiens) (UniProt P54646+O43741+P54619+Q9UGJ0+Q9Y478+Q13131+Q9UGI9). The assay is described as follows: AMP-dependent Kinase enzyme assay. An in vitro enzyme assay that detects ADP turnover that is directly proportional to AMPK activity. This uses naive AMPK that is activated during the assay with MK-8722. It counts as functional. The conditions noted are these: 30 µM.

For assay [4], the target named is Sialic acid-binding Ig-like lectin 9 (Homo sapiens) (UniProt Q9Y336). The assay is described as follows: Hs-Siglec9 ALPHAscreen SOP 20170721. Particulars: 10 µM. (In general: Alpha assays give light when donor and acceptor beads are brought close together.)
Sialic acid-binding Ig-like lectin 9 (Homo sapiens), sequence (Q9Y336 whole entry): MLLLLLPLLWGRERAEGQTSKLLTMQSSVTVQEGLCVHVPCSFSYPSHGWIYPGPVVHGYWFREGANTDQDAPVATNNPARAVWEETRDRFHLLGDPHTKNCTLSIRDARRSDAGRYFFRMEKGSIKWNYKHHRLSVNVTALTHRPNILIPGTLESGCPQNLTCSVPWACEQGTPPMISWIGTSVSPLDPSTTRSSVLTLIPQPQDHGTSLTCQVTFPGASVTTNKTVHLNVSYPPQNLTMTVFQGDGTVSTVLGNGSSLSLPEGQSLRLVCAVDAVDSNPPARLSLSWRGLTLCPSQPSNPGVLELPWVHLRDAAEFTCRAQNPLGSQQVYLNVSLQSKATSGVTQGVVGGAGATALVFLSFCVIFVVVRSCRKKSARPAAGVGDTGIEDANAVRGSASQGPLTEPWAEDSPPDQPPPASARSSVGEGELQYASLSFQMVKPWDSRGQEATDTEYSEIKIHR
For a further assay, the system named is Trypanosoma cruzi. Briefly: Trypanosoma cruzi phosphomannomutase and mannose-1-phosphate guanylyltransferase assay. It counts as functional. Particulars: 10 µM.
In assay [5] the target is T2, Arginase-2, mitochondrial (Homo sapiens) (UniProt P78540).
T2 sequence (whole entry): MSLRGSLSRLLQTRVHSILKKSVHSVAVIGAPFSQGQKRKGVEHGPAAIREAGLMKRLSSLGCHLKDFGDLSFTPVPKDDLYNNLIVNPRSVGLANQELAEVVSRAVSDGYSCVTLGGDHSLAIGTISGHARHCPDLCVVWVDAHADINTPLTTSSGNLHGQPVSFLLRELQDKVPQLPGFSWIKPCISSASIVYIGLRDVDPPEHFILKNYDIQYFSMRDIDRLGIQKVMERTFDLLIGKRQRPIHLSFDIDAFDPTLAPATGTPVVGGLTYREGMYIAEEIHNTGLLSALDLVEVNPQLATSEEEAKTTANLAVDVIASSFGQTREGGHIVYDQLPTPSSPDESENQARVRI
The assay is described as follows: in vitro enzyme assay to detect the production of urea directly proportional to the activity of Arginase II. Note: in the data most compounds retested in dose-response had high values. It counts as functional. Particulars: 33.3 µM.

The target of assay [6] is T3, Proteasome subunit beta (Trypanosoma cruzi) (UniProt O96673).
T3 sequence (whole entry): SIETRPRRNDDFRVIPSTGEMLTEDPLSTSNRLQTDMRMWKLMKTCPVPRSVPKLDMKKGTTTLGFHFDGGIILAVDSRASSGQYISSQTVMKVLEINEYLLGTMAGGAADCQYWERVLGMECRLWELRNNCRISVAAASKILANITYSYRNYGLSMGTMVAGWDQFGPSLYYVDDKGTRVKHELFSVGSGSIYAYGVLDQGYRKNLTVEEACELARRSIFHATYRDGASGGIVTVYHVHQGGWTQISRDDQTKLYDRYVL
Briefly: Trypanosoma cruzi proteasome chymotrypsin-like activity (TcProtChymo) assay. Note: in the data most compounds retested in dose-response had high values. In kind it is functional. Particulars: 9.37 µM.

Another assay is filed under the species Homo sapiens. Briefly: To identify inhibition of the IFN signalling (Jak-Stat) pathway via expression of an eGFP reporter gene under the control of an IFN-stimulated response element (ISRE) containing MxA promoter. In kind it is functional. Particulars: 30 µM. (In general: In a reporter assay the amount or activity of a reporter protein is the signal.)
The target of assay [7] is T4, Tyrosyl-tRNA synthetase, putative (Trypanosoma cruzi (strain CL Brener)) (UniProt Q4DSP6).
T4 sequence (whole entry): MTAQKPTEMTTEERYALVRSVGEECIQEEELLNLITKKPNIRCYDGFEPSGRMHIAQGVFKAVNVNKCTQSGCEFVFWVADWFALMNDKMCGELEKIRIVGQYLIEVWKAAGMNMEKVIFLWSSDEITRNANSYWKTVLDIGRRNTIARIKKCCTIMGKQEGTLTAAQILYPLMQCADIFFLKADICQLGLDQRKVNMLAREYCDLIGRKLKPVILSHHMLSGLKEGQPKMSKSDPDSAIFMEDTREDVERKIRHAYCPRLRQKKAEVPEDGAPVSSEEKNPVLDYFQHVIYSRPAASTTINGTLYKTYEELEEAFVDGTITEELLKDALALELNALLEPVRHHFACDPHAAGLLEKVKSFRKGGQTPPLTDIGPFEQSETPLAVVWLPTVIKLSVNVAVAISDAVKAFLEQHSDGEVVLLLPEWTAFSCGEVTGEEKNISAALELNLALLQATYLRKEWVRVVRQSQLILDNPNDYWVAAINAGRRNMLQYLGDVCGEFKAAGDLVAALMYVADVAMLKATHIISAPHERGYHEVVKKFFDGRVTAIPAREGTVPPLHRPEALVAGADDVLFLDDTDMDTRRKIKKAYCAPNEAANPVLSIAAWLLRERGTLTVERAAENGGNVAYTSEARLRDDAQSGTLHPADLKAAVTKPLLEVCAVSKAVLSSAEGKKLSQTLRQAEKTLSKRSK
Briefly: Trypanosoma cruzi tyrosyl tRNA synthetase (TcYRS) _High Tyrosine SOP. Note: in the data most compounds retested in dose-response had high values. In kind it is functional. The conditions noted are these: 30 µM.

In assay [8] the target is T4, Tyrosyl-tRNA synthetase, putative (Trypanosoma cruzi (strain CL Brener)). The assay is described as follows: Trypanosoma cruzi tyrosyl tRNA synthetase (TcYRS) SOP. It counts as functional. Particulars: 30 µM.
For assay [9], the target named is Chromo domain-containing protein 1 (Saccharomyces cerevisiae (strain ATCC 204508 / S288c) (Baker's yeast)) (UniProt P32657). Briefly: ScCHD-1 Enzyme Inhibition Assay. Note: in the data most compounds retested in dose-response had high values. The conditions noted are these: 30 µM. It counts as functional.
Chromo domain-containing protein 1 (Saccharomyces cerevisiae (strain ATCC 204508 / S288c) (Baker's yeast)), sequence (P32657 whole entry, the tested form may be a part): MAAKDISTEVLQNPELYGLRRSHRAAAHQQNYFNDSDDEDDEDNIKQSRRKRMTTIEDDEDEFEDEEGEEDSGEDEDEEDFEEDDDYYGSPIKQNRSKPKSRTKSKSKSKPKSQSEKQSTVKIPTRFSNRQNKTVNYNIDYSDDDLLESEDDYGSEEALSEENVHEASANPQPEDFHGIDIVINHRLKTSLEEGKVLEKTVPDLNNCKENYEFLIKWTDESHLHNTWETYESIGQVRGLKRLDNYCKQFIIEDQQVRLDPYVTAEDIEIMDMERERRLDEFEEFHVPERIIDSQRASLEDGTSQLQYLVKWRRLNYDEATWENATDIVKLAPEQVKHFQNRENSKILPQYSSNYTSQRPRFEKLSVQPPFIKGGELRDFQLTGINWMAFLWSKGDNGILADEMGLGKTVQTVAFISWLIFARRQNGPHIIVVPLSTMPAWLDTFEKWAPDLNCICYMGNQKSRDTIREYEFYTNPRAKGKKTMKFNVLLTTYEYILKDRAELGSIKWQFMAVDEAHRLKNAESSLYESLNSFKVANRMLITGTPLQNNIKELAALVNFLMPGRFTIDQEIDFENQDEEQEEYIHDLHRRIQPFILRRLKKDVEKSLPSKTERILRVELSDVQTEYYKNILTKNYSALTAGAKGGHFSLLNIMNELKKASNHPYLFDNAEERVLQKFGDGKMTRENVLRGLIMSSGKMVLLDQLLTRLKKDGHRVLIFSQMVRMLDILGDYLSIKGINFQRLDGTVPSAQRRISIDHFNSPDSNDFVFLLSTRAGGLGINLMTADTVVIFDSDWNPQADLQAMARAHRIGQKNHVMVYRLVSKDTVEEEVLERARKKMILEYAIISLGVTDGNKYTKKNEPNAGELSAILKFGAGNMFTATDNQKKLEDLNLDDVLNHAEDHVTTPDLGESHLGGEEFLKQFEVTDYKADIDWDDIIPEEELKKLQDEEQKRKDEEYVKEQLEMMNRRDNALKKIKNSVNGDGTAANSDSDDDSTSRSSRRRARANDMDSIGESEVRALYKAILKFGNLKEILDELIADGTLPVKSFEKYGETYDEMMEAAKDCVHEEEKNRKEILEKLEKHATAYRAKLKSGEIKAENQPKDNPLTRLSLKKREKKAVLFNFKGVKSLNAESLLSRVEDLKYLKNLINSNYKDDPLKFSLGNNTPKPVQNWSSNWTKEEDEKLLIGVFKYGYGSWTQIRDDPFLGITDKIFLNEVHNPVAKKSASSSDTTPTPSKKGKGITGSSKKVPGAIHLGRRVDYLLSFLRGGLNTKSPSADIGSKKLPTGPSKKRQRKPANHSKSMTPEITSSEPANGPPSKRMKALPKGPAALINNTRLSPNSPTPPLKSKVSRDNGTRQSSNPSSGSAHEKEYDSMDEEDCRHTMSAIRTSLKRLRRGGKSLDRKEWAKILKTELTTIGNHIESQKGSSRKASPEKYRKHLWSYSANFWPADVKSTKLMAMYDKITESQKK
The test system of the next assay is N/A. The assay is described as follows: Trypanosoma cruzi proteasome luciferase counter-screen. In kind it is functional. The conditions noted are these: 9.37 µM. A general note: Counterscreens check selectivity or assay interference.

Consider `CCN(CCNC(=O)c1ccccc1Br)C1CC1`, for which the Percent Effect in assay [1] is -1.99%; in [2] it was -6.33%; in assay [3], -0.476%; in assay [4] it was -1.28%; in the assay with Trypanosoma cruzi, -0.923%; in assay [5] it was 7.53%. In addition, the Percent Effect was 10.3% in assay [6]; 5.43% in the assay listed under Homo sapiens; 1.04% in assay [7]; -10.1% in assay [8]; -18% in assay [9].

For `CCOCCCn1c(NC(=O)c2scnc2C)nc2ccccc21`, the Percent Effect in [1] is -9.29%; in assay [2] it was -5.2%; in [3] it was -17.4%; in [4] it was 23.1%; in the assay with Trypanosoma cruzi, 11.1%; in assay [5], 4.27%. In addition, the Percent Effect in assay [6] was 92.3% and 90% and 93.7%; in the assay with N/A, 69.6% and 70.1%; in the assay filed under Homo sapiens, 68.6%; in [7], 7.77%; in [8] it was 21.9%; in [9] it was 72.8%.

Regarding `Cc1cc(N2CCN(Cc3ccc(-c4cc[nH]n4)o3)CC2)cc(C)n1`, the Percent Effect is -5.81% in assay [1]; 13.3% in [2]; -25.4% in assay [3]; 33.9% in assay [4]; 10.2% with Trypanosoma cruzi; 10.9% in assay [5]. Further, the Percent Effect in [6] was 12.7%; in the assay listed under Homo sapiens, 9.15%; in assay [7] it was 3.83%; in assay [8], 13.6%; in [9], -5.59%.

Take `CSC(C)(C)CNC(=O)NCCC1CCN(C)CC1`: the Percent Effect in [1] was -2.34%; in assay [2], 2.67%; in [3] it was -5.7%; in assay [4], -5.29%; with Trypanosoma cruzi, 0.487%; in assay [5], -1.56%. The Percent Effect came out at 2.96% in assay [6]; 11.5% in the assay filed under Homo sapiens; 1.64% in [7]; 6.17% in assay [8]; 1.16% in assay [9].

With `O=C(N[C@@H]1CN(Cc2ccsc2)[C@@H]2CCCO[C@@H]21)C1CC1`, the Percent Effect in [1] was -8.12%; in assay [2] it was 18.7%; in assay [3], -4.7%; in assay [4], 2.36%; in the assay with Trypanosoma cruzi, -0.193%; in [5], -57.9%. Moreover, the Percent Effect is 37.3% and 23.2% and 22.2% in [6]; 7.24% and 10.5% with N/A; -2.14% in the assay filed under Homo sapiens; 4.17% in [7]; 17.5% in [8]; -7.56% in assay [9].

With `Cc1cc(C)n(C2CCCN(C(=O)C3=NN(C)C(=O)CC3)C2)n1` (centres undefined), the Percent Effect in assay [1] is -0.53%; in [2], 18.9%; in assay [3], -18.2%; in assay [4], -2.77%; in the assay with Trypanosoma cruzi, 5%; in assay [5], -12.8%. The Percent Effect in [6] is 11.9%; in the assay filed under Homo sapiens, 23.2%; in assay [7], 8.37%; in assay [8], 25.9%; in [9], -9.84%.

On to `CCCNC(=O)CN1CCC(C(=O)Nc2cnn(CC)c2)CC1`, for which the Percent Effect is -4.73% in [1]; 18.4% in assay [2]; -9.54% in assay [3]; -8.7% in assay [4]; -5.13% with Trypanosoma cruzi; 3.24% in assay [5]. For the same compound, the Percent Effect is 3.98% in assay [6]; 7.34% in the assay listed under Homo sapiens; 6.4% in assay [7]; 18.5% in [8]; -3.68% in assay [9].

Take `CC(C)c1n[nH]c(C(=O)Nc2ccncc2)c1Br`: the Percent Effect in assay [1] is -1.59%; in [2], 7.59%; in [3] it was 60%; in assay [4], 0.333%; with Trypanosoma cruzi, -3.31%; in assay [5], 4.18%. For the same compound, the Percent Effect is 97% and 96.6% and 95.9% in assay [6]; 81.8% and 83.2% in the assay on N/A; 58.2% in the assay listed under Homo sapiens; 4.43% in assay [7]; 8.86% in assay [8]; -3.82% in [9].

In the case of `O=C(NCCCOCC1CC1)Nc1cccnc1N1CCOCC1`, the Percent Effect in assay [1] was -3.08%; in assay [2], 2.7%; in assay [3], -5.79%; in [4] it was 0.4%; in the assay with Trypanosoma cruzi, -5.27%; in [5] it was -1.67%. In addition, the Percent Effect in assay [6] is 21.1%; in the assay listed under Homo sapiens, 10.8%; in assay [7], -21.8%; in assay [8], 3.66%; in [9], 14.9%.

Turning to `CCc1ncc2c(n1)CN(Cc1nc(-c3ccccn3)no1)CC2`, the Percent Effect in assay [1] was -8.41%; in assay [2] it was 15.8%; in assay [3] it was -29.3%; in assay [4], 15.4%; in the assay on Trypanosoma cruzi, 11.7%; in assay [5] it was 1.44%. The Percent Effect was 2.79% in assay [6]; -20.6% in the assay filed under Homo sapiens; 15.3% in assay [7]; 25.9% in [8]; -10.3% in assay [9].

On to `CN(CC(N)=O)S(=O)(=O)c1ccc(F)cc1Cl`, for which the Percent Effect in assay [1] is -4.21%; in assay [2], -5.48%; in assay [3] it was 0.145%; in assay [4], 5.52%; with Trypanosoma cruzi, -0.794%; in assay [5], 0.399%. Moreover, the Percent Effect in assay [6] was 6.59%; in the assay listed under Homo sapiens, 16.6%; in assay [7] it was 13.5%; in assay [8], 21%; in [9], -3.16%.
